Reference: ChEMBL document CHEMBL1157539, “Thousands of chemical starting points for antimalarial lead identification” (Nature, 2010)
Where “and” joins values, the source holds several entries; their conditions need not be identical. Equal values may be shown once.

Columns and labels:
Format in all cases: functional
[1] = test system: Plasmodium falciparum; assay: GSK_TCMDC: Inhibition of Plasmodium falciparum 3D7 in whole red blood cells, using parasite LDH activity as an index of growth. Test compounds present at 2uM
[2] = test system: Plasmodium falciparum; assay: GSK_TCMDC: Inhibition of Plasmodium falciparum Dd2 in whole red blood cells, using parasite LDH activity as an index of growth. Test compounds present at 2uM
[3] = test system: HepG2; assay: GSK_TCMDC: Percent inhibition of human HepG2 cell line. Test compounds present at 10uM.

| Compound | Inhibition [1] | Inhibition [2] | Inhibition [3] |
| --- | --- | --- | --- |
| CN1CC=C(c2csc3ccc(NC(=O)Nc4ccc(-c5ccncc5)c(Cl)c4)cc23)CC1 | 100% | 100% | 10% |
| CC(=O)Nc1ccc(CN2CCC(N(C)c3cc(NC(=O)c4cccc(F)c4)ccn3)CC2)cc1.O=C(O)C(F)(F)F | 85% | 0% | 4% |
| CC(Cc1ccc(Sc2ccccc2)cc1)NCC(O)c1cccc(C(F)(F)F)c1 (stereo not given) | 99% | 53% | 0% |
| CCCCCc1cc(O)c2c(c1)OC(C)(C)CC2C1=CCN(Cc2ccccc2)CC1 (stereo not given) | 99% | 79% | 15% |
| O.Oc1cccc(C2CCCN(CCc3c[nH]c4ccccc34)C2)c1 (stereo not given) | 93% | 40% | 0% |
| C=C[C@H]1CN2CC[C@H]1C[C@H]2[C@H](OS(=O)(=O)O)c1ccnc2ccccc12 | 99% | 15% | 8% |
| CN(c1ccnc(Nc2ccc(CS(C)(=O)=O)cc2)n1)C1CCN(Cc2ccccc2)CC1 | 83% | 9% | 10% |
| COc1cccc(O)c1CNCC(O)c1cccc(C(F)(F)F)c1 (stereo not given) | 98% | 96% | 31% |
| O=C(NCc1ccccc1)c1nn(CCCN2CCC3(CC2)C(=O)NCN3c2ccccc2)cc1-c1ccc(Cl)c(Cl)c1 | 88% | 21% | 6% |
| CNC(=O)c1ccc2[nH]cc(C3CCN(CC4CCN(C(=O)/C=C/c5ccc(Cl)c(Cl)c5)CC4)CC3)c2c1 | 100% | 88% | 3% |
| CN1CC=C(c2c[nH]c3ccc(Br)cc23)CC1 | 88% | 80% | 0% |
| Cl.NCC(=O)c1cc2c(cc1N)OCCO2 | 89% | 42% | 64% |
| CN(C)CCCn1cc(C(=O)OC2CC3CCC(C2)N3C)c2cc(-c3ccccc3)ccc21.Cl (stereo not given) | 97% | 96% | 97% |
| Cc1ccc(CC(C)NCC(O)c2cccc(C(F)(F)F)c2)cc1.O=C(O)/C=C/C(=O)O (stereo not given) | 100% | 54% | 5% |
| CC(Cc1ccc(NC(=O)[C@@H](C)NCCc2cccc(Cl)c2)cc1)NCCc1cccc(Cl)c1.Cl (stereo not given in full) | 99% | 54% | 99% |
| CCOC(C(=O)OCC1CCCN(C)C1)(c1ccccc1)c1ccccc1 (stereo not given) | 98% | 3% | 13% |
| O=C(/C=C/c1ccc(Cl)c(Cl)c1)N1CCC(CN2CCC(c3cn(CC(=O)N4CCCCC4)c4ccccc34)CC2)CC1.O=C(O)C(F)(F)F | 100% | 65% | 52% |
| Br.CC(Cc1ccc(SC(C)(C)C)cc1)NCC(O)c1cccc(Cl)c1 (stereo not given) | 99% | 99% | 14% |
| CCCCCC(C)C(C)c1cc(O)c2c(c1)OC(C)(C)c1cnccc1-2.Cl (stereo not given) | 94% | 74% | 7% |
| COC(=O)c1sccc1NC(=S)NC1CCC(CN2CCC(c3c[nH]c4ccccc34)CC2)CC1 (stereo not given) | 97% and 100% | 49% and 54% | 34% and 25% |

| Compound | Inhibition [1] | Inhibition [2] | Inhibition [3] |
| --- | --- | --- | --- |
| CC[C@H]1CN2CC[C@H]1C[C@@H]2[C@H](O)c1ccnc2ccc(O)cc12 | 94% | 0% | 0% |
| Cc1cc(C(=O)NC2CCN(CC3(c4ccc(Cl)cc4)CCC3)CC2)on1 | 98% | 95% | 5% |
| Br.COc1ccc(CC(C)NCC(O)c2cccc(C(F)(F)F)c2)cc1F (stereo not given) | 91% | 65% | 0% |
| CC(=O)C1(c2ccccc2)CCN(CCC2(c3ccc(Cl)c(Cl)c3)CN(C(=O)c3cccc(Cl)c3)CCO2)CC1 (stereo not given) | 90% | 61% | 37% |
| Cc1ccccc1CNCC(O)c1cccc(C(F)(F)F)c1 (stereo not given) | 99% | 77% | 5% |
| CO/C=C(/C(=O)OC)c1ccccc1Oc1cc(Oc2ccccc2C#N)ncn1 [AZOXYSTROBIN] | 98% | 98% | 7% |
| CC(Cc1ccc(OCCCCOc2ccccc2)cc1)NCCc1ccccc1Cl (stereo not given) | 97% | 58% | 100% |
| CCCCCNC(=N)N/N=C/c1c[nH]c2ccc(OC)cc12.Cl | 86% | 2% | 16% |
| COc1ccc(F)cc1-c1csc(N(c2ccc(F)cc2)C2CCNCC2)n1.O=C(O)C(F)(F)F | 94% | 0% | 15% |
| CC[C@H]1CN2CC[C@H]1C[C@H]2[C@H](OC(=O)c1ccccc1)c1cc(C#N)nc2ccc(OC)cc12 | 97% | 49% | 19% |
| COc1cccc(CN2CCC(CCOC(c3ccccc3)c3ccccc3)CC2)c1O | 97% | 99% | 33% |
| COc1ccccc1CNCC(O)c1cc(C(F)(F)F)ccc1C(F)(F)F (stereo not given) | 100% | 95% | 10% |
| CC[C@H]1CN2CC[C@@H]1C[C@H]2[C@H](O)c1cc(N2CCC(O)(c3ccc(Cl)cc3)CC2)nc2ccc(OC)cc12 | 100% | 98% | 21% |
| O=C(/C=C/c1ccc(Cl)cc1Cl)NC1CCC(CN2CCC(c3c[nH]c4ccccc34)CC2)CC1 (stereo not given) | 100% | 79% | 37% |
| Cc1[nH]c2ccccc2c1C1CCN(CC2CCC(NC(=O)/C=C/c3ccc(Cl)c(Cl)c3)CC2)CC1 (stereo not given) | 100% | 93% | 15% |
| O=C(CCC(=O)c1ccc2c3c(cccc13)CC2)NC1CCC(CN2CCC(c3c[nH]c4ccccc34)CC2)CC1 (stereo not given) | 96% | 13% | 34% |
| COC(C(=O)OCCC1CCCN1C)(c1ccccc1)C1CCCCC1 (stereo not given) | 100% | 5% | 3% |
| COc1ccc2[nH]cc(C3=CCN(CC4CC4C(=O)c4ccccc4)CC3)c2n1 (stereo not given) | 95% | 93% | 22% |
| CC[C@H]1CN2CC[C@@H]1C[C@H]2[C@H](O)c1cc(-c2ccccc2)nc2ccc(O)cc12.Cl | 99% | 99% | 14% |
| O=C(O)c1ccc2nc(-c3ccc(-c4ccccc4)cc3)n(C3CCN(Cc4ccc(-c5ncc[nH]5)cc4)CC3)c2c1 | 91% | 99% | 3% |

| Compound | Inhibition [1] | Inhibition [2] | Inhibition [3] |
| --- | --- | --- | --- |
| O=C(/C=C/c1ccc(O)cc1)NC1CCC(CN2CCC(c3c[nH]c4ccccc34)CC2)CC1 (stereo not given) | 99% | 51% | 21% |
| Cc1cc(N)nc2ccc(CNCCc3ccccc3Br)cc12.Cl | 100% | 77% | 28% |
| CCN(CC)CCN1C(=O)C(O)(c2ccccc2Cl)c2c1cc(C(N)=O)cc2C(F)(F)F.Cl (stereo not given) | 100% | 86% | 16% |
| COC(=O)c1ccc(CC(C)NCC(O)c2cccc(C(F)(F)F)c2)cc1F.Cl (stereo not given) | 82% | 47% | 1% |
| COc1ccc(C=CC(=O)NC2CCC(CN3CCC(c4c[nH]c5ccccc45)CC3)CC2)cc1OC (stereo not given) | 100% | 85% and 72% | 14% and 15% |
| CO[C@@H]1C[C@@H](C(=O)Nc2ccccc2)N(c2ccc(C#N)c3ccccc23)C1 | 98% | 100% | 7% |
| COc1c(F)cc(CC(C)NCC(O)c2cccc(Cl)c2)cc1F.Cl (stereo not given) | 93% | 86% | 0% |
| CC1=CC(=O)[C@@H](O)[C@]2(C)[C@H]3[C@@]4(O)OC[C@@]35[C@@H](C[C@@H]12)OC(=O)C[C@H]5[C@@H](C)[C@H]4O [CHAPARRINONE] | 99% | 98% | 38% |
| Oc1cccc(C2CCCN(Cc3cccc4cc[nH]c34)C2)c1 (stereo not given) | 100% | 82% | 16% |
| Cc1cc2cc(CNCCc3ccccc3Br)ccc2nc1N.Cl | 98% | 91% | 31% |
| Cc1[nH]c2ccccc2c1C1=CCN(CCN2CCOc3c(Br)cccc3C2=O)CC1 | 97% | 76% | 15% |
| Cc1cccc(N2CCN(Cc3cc(Cl)ccc3O)CC2)c1C.O=C(O)C(=O)O | 96% | 96% | 0% |
| CCOC(C(=O)OCC1CCCN1C)(c1ccccc1)c1ccccc1 (stereo not given) | 97% | 3% | 13% |
| S=C(Nc1ccccc1Cl)NC1CCC(CN2CCC(c3c[nH]c4ccccc34)CC2)CC1 (stereo not given) | 90% | 12% | 31% |
| COC(=O)/C=C/c1ccc(CC(C)NCC(O)c2cccc(Br)c2)cc1 (stereo not given) | 97% | 93% | 2% |
| CC(C)CNCc1ccc(-c2ccc(CN(C(=O)NC3CCCCC3)C3CCN(Cc4ccccc4)CC3)cc2)cc1.O=C(O)C(F)(F)F | 100% | 88% | 39% |
| COCCNCc1cccc(-c2ccc(CN(C(=O)NC3CCCCC3)C3CCN(Cc4ccccc4)CC3)cc2)c1.O=C(O)C(F)(F)F | 100% | 31% | 32% |
| O=C(O)C(F)(F)F.O=C(c1cccs1)N(Cc1cccc(-c2ccc(CNC3CCCC3)cc2)c1)C1CCN(Cc2ccccc2)CC1 | 90% | 74% | 20% |
| Cl.c1ccc2c(NCCCCCCCCCNc3c4ccccc4nc4ccccc34)c3ccccc3nc2c1 | 100% | 95% | 99% |
| C/C=C1\CN2CC[C@H]1C[C@H]2[C@H](O)c1ccnc2ccc(OC)cc12.O=S(=O)(O)O | 99% | 61% | 0% |
